Screening results: PubChem, The Scripps Research Institute Molecular Screening Center
Shown are actives, neighbours in structure and some others; about 3.5% of the full set was active somewhere.
FBW7 activator – FBW7 E3 ligase activators, primary screen, biochemical, AlphaScreen, human; AlphaScreen FBW7–phospho-cyclin E peptide binding, activator screen; normalized activity (activation), % at 26.1 µM; 0.13% of 650,000 active; in the data active = normalized activity above about 1.9%;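 also: purified mutant Fbw7 with reduced substrate affinity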
GPR151 ag – activators of human GPR151, primary screen, cell-based, PathHunter beta-arrestin, luminescence | G-protein coupled receptor 151 (Homo sapiens), Q8TDV0 | PathHunter beta-arrestin GPR151 cells | activation, % at 11.2 µM | 1% of 650,000 active | AID 1508602, 2020; in the data active = activation above about 4.9%;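 also: 0% = median of compound wells and 100% = cells with positive control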
TEAD-YAP inh – TEAD-YAP interaction inhibition, primary screen, TEAD-YAP interaction inhibitor project, luminescence, HEK-TIYL cells. 1.4% of 640,000 active. inhibition, % at 9.12 µM. AID 1259422, 2018. TEAD-Gal4/YAP UAS-luciferase luminescence; in the data active = inhibition above about 32%;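 also: 0% = median of test compound wells and 100% = reference inhibitor wells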
MITF inh – MITF inhibitors, primary screen, biochemical, AlphaScreen, human. inhibition, % at 2.6 µM. AlphaScreen MITF homodimerization, bead proximity signal. 0.91% of 650,000 active. AID 1259374, 2018. Microphthalmia-associated transcription factor (Homo sapiens), O75030; in the data active = inhibition above about 50%;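 also: 0% = vehicle wells with protein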
GPR151 conf act – GPR151 activators, triplicate retest, confirmation, cell-based, PathHunter beta-arrestin, luminescence; shares compounds with GPR151 ag; GPR151 PathHunter beta-arrestin cells, 90 min; % of EA-reagent control over plate median; activation, % at 11.2 µM; 6,700 tested, under 10 active;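 active = mean percent activation across replicates above the confirmation screen cutoff of 4.91%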
GPR119 counter – GPR119 activators in beta-arrestin cells, counter-screen for GPR151 activator project, cell-based, PathHunter beta-arrestin, luminescence, triplicate; shares compounds with GPR151 ag; 90 min; 0 = compound-well median, 100 = enzyme-acceptor control; activation, % at 11.2 µM; 0.3% of 6,700 active; AID 1508611, 2020;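 active = mean percent activation in the counterscreen above 29.09%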;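 also: counterscreen on off-target GPR119 to flag nonselective hits from the GPR151 activator screen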
Target sequence (Q8TDV5 whole entry, looked up): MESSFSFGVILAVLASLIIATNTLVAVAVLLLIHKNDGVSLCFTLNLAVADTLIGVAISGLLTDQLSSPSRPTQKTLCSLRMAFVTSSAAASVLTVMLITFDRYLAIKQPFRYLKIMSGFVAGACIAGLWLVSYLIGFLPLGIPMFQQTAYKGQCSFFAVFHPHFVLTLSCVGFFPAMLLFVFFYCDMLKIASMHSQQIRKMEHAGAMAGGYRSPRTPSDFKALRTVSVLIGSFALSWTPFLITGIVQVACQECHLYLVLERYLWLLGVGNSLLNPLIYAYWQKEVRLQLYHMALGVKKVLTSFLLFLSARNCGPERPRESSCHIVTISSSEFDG
An asterisk follows results filed as active; x = no result given.

SMILES	FBW7 activator	GPR151 ag	TEAD-YAP inh	MITF inh	GPR151 conf act	GPR119 counter
COc1ccc(-c2cnc(NCCCO)nc2)cc1	0.1	-1.7	-14.3	4.0	x	x
CCn1c2ccccc2n2c(=O)n(CC(=O)Nc3ccc4c(c3)OCO4)nc12	1.0	5.7*	14.3	8.9	1.0	1.6
COc1cccc(/C=N/NC(=O)c2n[nH]c3c2CCCC3)c1	-0.1	-2.0	26.2	8.1	x	x
Cn1/c(=N/N=C/c2ccc(C(=O)O)cc2)sc2ccccc21	0.1	-3.4	-48.6	-6.0	x	x
CC(C)Nc1cc(N2CCC(=O)CC2)c2noc3c2c1C(=O)c1ccccc1-3	-0.4	-0.4	-16.3	22.2	x	x
CCCNC(=O)C(C)n1c(C)c2cnn(-c3ccccc3)c(=O)c2c1C (stereo not given)	-0.1	-0.5	-1.7	-0.2	x	x
COc1ccc(CCNS(=O)(=O)c2ccc(S(=O)(=O)N3CCOCC3)cc2)cc1	0.1	5.6*	4.7	5.5	1.1	2.1
CN(C)c1ccc(-c2cnc3c(n2)[nH]c(=O)n3-c2ccccc2)cc1	0.1	6.0*	-10.4	-0.6	-0.6	-6.9
COc1ccc(SCCC(=O)Nc2ccc3sc(C)nc3c2)cc1	-0.7	6.2*	-9.1	7.8	0.7	8.1
COc1cccc(CNC(=O)c2cc3c(C)nc4ccccc4c3o2)c1	-0.1	0.3	25.3	2.5	x	x
CC(CC(=O)Nc1nc2ccc([N+](=O)[O-])cc2s1)c1ccccc1 (stereo not given)	0.2	6.5*	15.9	18.0	0.6	9.1
O=C(c1ccc2ccccc2n1)N1CCOCC1	0.1	5.4*	7.2	7.1	-0.1	-5.3
Nc1nc(-c2ccccc2)nc2c1ncn2-c1ccccc1	0.0	-0.4	13.6	5.8	x	x
COc1ccccc1C(O)(C(=O)NN(c1ccccc1)c1ccccc1)c1ccccc1OC	0.0	-0.8	4.4	3.6	x	x
Cn1nc(CN)c2ccccc2c1=O	0.0	-2.9	10.7	0.0	x	x
CCCN(CCC)C1=CC(=O)C(C)=C(C)C1=O	-0.2	0.0	-0.1	38.7	x	x
Fc1ccc(C(c2nnnn2Cc2ccco2)N2CCN(C3CCCCC3)CC2)cc1 (stereo not given)	-0.1	0.6	-5.7	-3.0	x	x
COc1cc(NC(=O)CN(C)S(=O)(=O)c2ccc3ccccc3c2)c(OC)cc1Cl	0.1	5.8*	-1.7	0.4	-1.4	-15.7
Fc1ccc(CSc2ccc3nnc(-c4cccnc4)n3n2)cc1	-0.5	5.3*	-15.7	-1.9	0.5	1.0
CCN1C(=O)/C(=C\C(C)=C\c2ccco2)SC1=S	0.1	0.0	-6.3	18.4	x	x
C/C(=N\Nc1ccccc1)c1no[n+]([O-])c1C	0.0	6.1*	-6.2	-0.5	-1.3	-6.7
CC1(C)CC2CC(C)(CN2C(=O)COC(=O)/C(C#N)=C/c2ccc3c(c2)OCO3)C1 (stereo not given)	-0.1	6.1*	1.6	2.1	-0.9	-13.2
COc1ccc(NC(=O)c2sc3nc4c(cc3c2N)C(=O)CCC4)cc1	-0.1	10.1*	5.4	4.5	1.1	11.6
COC(=O)c1ccc2c(=O)n(Cc3ccco3)c(SCC(=O)N3CCN(c4ccccc4OC)CC3)nc2c1	0.6	0.0	11.3	14.4	x	x
O=C(CCc1nnc(CCc2c[nH]c3ccccc23)o1)NCC1CC1	-0.1	5.4*	2.7	3.3	0.8	7.8
Fc1cc(-c2ccnc(Nc3ccc(-n4cnc(-c5ccc(C(F)(F)F)nc5)n4)cc3)n2)cc(N2CCOCC2)c1	0.0	-0.8	-8.9	-8.1	x	x
O=c1[nH]cnc2c1[nH]c1ccccc12	0.4	8.7*	19.3	8.9	-0.8	7.3
O=C(NCCn1cc(SCc2ccc(Br)cc2)c2ccccc21)c1ccc(F)cc1	-0.1	5.0*	2.9	1.0	-0.5	-4.8
